Measured values from PubChem BioAssay (Tox21).
Several values for one entry are separate records, joined by “and”; a condition that tells them apart may be missing. Equal values may be shown once. Results filed as inconclusive are left out. Where a call stands in place of a potency, no number is given. Activity calls are given as the source filed them. The call rests on the fitted dose curve.

How the values were obtained:
[1] = target: Acetylcholinesterase (Homo sapiens) (UniProt P22303); assay: Acetylcholinesterase (AChE) small molecule antagonists: colormetric cell-based qHTS assay (AID 1347395); conditions: SH-SY5Y cells AChE activity, colorimetric (Ellman); series mostly up to 115 µM; further: nearly all actives have a fitted effect of over 30% in size; further: potency means the concentration at half of the fitted maximal effect
Sequence of Acetylcholinesterase (Homo sapiens) (P22303 whole entry, looked up): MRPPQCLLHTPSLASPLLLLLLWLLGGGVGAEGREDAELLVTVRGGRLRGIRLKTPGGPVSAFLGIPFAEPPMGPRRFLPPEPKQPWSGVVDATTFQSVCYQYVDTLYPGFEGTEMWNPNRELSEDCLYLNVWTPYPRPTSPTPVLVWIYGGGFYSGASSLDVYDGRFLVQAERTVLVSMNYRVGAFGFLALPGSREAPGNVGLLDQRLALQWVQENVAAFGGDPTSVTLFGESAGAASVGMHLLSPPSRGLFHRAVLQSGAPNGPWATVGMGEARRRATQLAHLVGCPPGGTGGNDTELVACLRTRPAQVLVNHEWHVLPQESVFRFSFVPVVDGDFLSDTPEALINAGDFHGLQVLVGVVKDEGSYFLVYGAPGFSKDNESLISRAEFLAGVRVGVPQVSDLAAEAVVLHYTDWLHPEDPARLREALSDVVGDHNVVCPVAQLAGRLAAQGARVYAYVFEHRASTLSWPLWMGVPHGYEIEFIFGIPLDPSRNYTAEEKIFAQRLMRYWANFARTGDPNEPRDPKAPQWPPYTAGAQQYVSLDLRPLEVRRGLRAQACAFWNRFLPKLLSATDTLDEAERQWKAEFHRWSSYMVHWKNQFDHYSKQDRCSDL
Summary of the method: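 AChE inhibition read colorimetrically via DTNB–thiocholine in SH-SY5Y cells. Compound 30 min, substrate 90 min, both 37 C.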

[2] = target: Acetylcholinesterase (Homo sapiens) (UniProt P22303); assay: Acetylcholinesterase (AChE) small molecule antagonists: enzyme-based qHTS assay (AID 1347397); conditions: Potency: AChE enzyme activity inhibition; outcome: AChE enzyme activity inhibition; series mostly up to 115 µM; further: nearly all actives have a fitted effect of over 55% in size; further: potency means the concentration at half of the fitted maximal effect
Summary of the method: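 Colorimetric DTNB readout of acetylthiocholine hydrolysis, 10 min at room temperature, after 30 min room-temperature exposure of 50 mU/mL recombinant human enzyme to compound; DMSO vehicle control.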

[3] = target: Acetylcholinesterase (Homo sapiens) (UniProt P22303); assay: Acetylcholinesterase (AChE) small molecule antagonists: fluorescence cell-based qHTS assay (AID 1347398); conditions: SH-SY5Y cells; Potency: AChE activity; outcome: AChE activity; series mostly up to 115 µM; further: nearly all actives have a fitted effect of over 50% in size; further: potency means the concentration at half of the fitted maximal effect
Summary of the method: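 Cellular AChE activity read as thiocholine from acetylthiocholine hydrolysis, detected by Thiolite Green fluorescence at 490/520 nm after 40 min at room temperature. Compounds were pre-incubated 30 min at 37 C on adherent SH-SY5Y cells.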

[4] = target: Acetylcholinesterase (Homo sapiens) (UniProt P22303); assay: Acetylcholinesterase (AChE) small molecule antagonists: enzyme-based qHTS assay with human liver microsomes (AID 1347399); conditions: Potency: qHTS inhibition; outcome: qHTS inhibition; series mostly up to 115 µM; further: nearly all actives have a fitted effect of over 60% in size
Summary of the method: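 Recombinant human AChE (50 mU/mL in the enzyme mix) and human liver microsomes (0.25 mg/mL final) were preincubated with compound and NADPH (0.25 mg/mL final) for 30 min at 37 C. Acetylthiocholine/DTNB was then added; thiocholine was read colorimetrically after 10 min at room temperature.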

SMILES | Potency [1] | Potency [2] | Potency [3] | Potency [4] | activity, negative = inhibition [1] | activity change, negative = inhibition [2] | activity change, negative = inhibition [3] | activity change, negative = inhibition [4]
COc1c(N2CCNC(C)C2)c(F)cc2c(=O)c(C(=O)O)cn(C3CC3)c12 (stereo unspecified) | inactive | inactive | inactive | inactive | – | – | – | –
CCCCCCCCCCCCCCCS(=O)(=O)Oc1ccccc1 | inactive | inactive | inactive | inactive | – | – | – | –
CC(CSC(=O)c1ccccc1)C(=O)N1C[C@@H](Sc2ccccc2)C[C@H]1C(=O)O (stereo partly specified) | – | – | – | – | 0.861% [at 23.6 µM] (inactive) | -0.415% [at 23.6 µM] (inactive) | 13.2% [at 23.8 µM] (inactive) | 2.18% [at 23.6 µM] (inactive)
CCN(CC)CCCC(C)Nc1ccnc2cc(Cl)ccc12 (stereo unspecified) | 9.52 µM (active) | – | 3.79 µM (active) | – | – | -3.67% [at 10.5 µM] (inactive) | – | -0.628% [at 10.5 µM] (inactive) and -0.0844% [at 23.6 µM] (inactive)
Nc1ccc(C(=O)O)c(O)c1 | inactive | inactive | inactive | inactive | – | – | – | –
CC(NC(CCc1ccccc1)C(=O)O)C(=O)N1C(=O)N(C)CC1C(=O)O (stereo unspecified) | inactive | inactive | inactive | inactive | – | – | – | –
O=[N+]([O-])c1ccc(Nc2ccc(Nc3ccccc3)c(S(=O)(=O)O)c2)c([N+](=O)[O-])c1 | inactive | inactive | inactive | inactive | – | – | – | –
CC(C)CCCC(C)CCO (stereo unspecified) | inactive | inactive | inactive | inactive | – | – | – | –
CC(C)(C)C1CCC(=O)CC1 | inactive | inactive | inactive | inactive | – | – | – | –
CC(CC(=O)Cl)CC(C)(C)C (stereo unspecified) | inactive | inactive | inactive | inactive | – | – | – | –
Cc1cnc(C)c(C)n1 | inactive | inactive | inactive | inactive | – | – | – | –
CCCCOc1ccc(N)cc1 | inactive | inactive | inactive | inactive | – | – | – | –
CC(=O)OCC1=C(C(=O)O)N2C(=O)[C@@H](NC(=O)CSc3ccncc3)[C@H]2SC1 | inactive | inactive | inactive | inactive | – | – | – | –
CCOC(=O)c1ccccc1OC | inactive | inactive | inactive | inactive | – | – | – | –
O=C(O)c1ccc(CO)o1 | inactive | inactive | inactive | inactive | – | – | – | –
CC(=O)c1ccccc1N | inactive | inactive | inactive | inactive | – | – | – | –
COCCCC/C(=N\OCCN)c1ccc(C(F)(F)F)cc1 | inactive | inactive | inactive | inactive | – | – | – | –

SMILES | Potency [1] | Potency [2] | Potency [3] | Potency [4] | activity, negative = inhibition [1] | activity change, negative = inhibition [2] | activity change, negative = inhibition [3] | activity change, negative = inhibition [4]
COC(=O)C1=C(C)NC(C)=C(C(=O)O[C@@H]2CCCN(Cc3ccccc3)C2)[C@@H]1c1cccc([N+](=O)[O-])c1 | inactive | inactive | inactive | inactive | – | – | – | –
CN(C)CCCOc1nn(Cc2ccccc2)c2ccccc12 | inactive | inactive | inactive | inactive | – | – | – | –
O=c1cccccc1O | inactive | inactive | inactive | inactive | – | – | – | –
O=C(NCCO[N+](=O)[O-])c1cccnc1 | inactive | inactive | inactive | inactive | – | – | – | –
COC(=O)c1cc(S(N)(=O)=O)ccc1OC | inactive | inactive | inactive | inactive | – | – | – | –
O=c1c(O)c(-c2ccc(O)cc2O)oc2cc(O)cc(O)c12 | inactive | inactive | inactive | inactive | – | – | – | –
CCCc1ccc(O)c(OC)c1 | inactive | inactive | inactive | inactive | – | – | – | –
CCCC1CCC(=O)CC1 | inactive | inactive | inactive | inactive | – | – | – | –
C[C@@H]1C[C@H]2[C@@H]3C[C@H](F)C4=CC(=O)C(Cl)=C[C@]4(C)[C@@]3(F)[C@@H](O)C[C@]2(C)[C@@]1(O)C(=O)CO | inactive | inactive | inactive | inactive | – | – | – | –
CCC(=O)/C=C/c1ccc(OC)cc1 | inactive | inactive | inactive | inactive | – | – | – | –
O=C(CCCCCCC(=O)Nc1ccccc1)NO | inactive | inactive | inactive | inactive | – | – | – | –
COc1cc2nc(N(C)CCCNC(=O)C3CCCO3)nc(N)c2cc1OC (stereo unspecified) | 17.4 µM (active) | 24.5 µM (active) | 15.5 µM (active) | inactive | – | – | – | –
N#CCN(CC#N)CCN(CC#N)CC#N | inactive | inactive | inactive | inactive | – | – | – | –
C=CC(=O)OCCn1c(=O)n(CCOC(=O)C=C)c(=O)n(CCOC(=O)C=C)c1=O | inactive | inactive | inactive | inactive | – | – | – | –
COc1ccccc1N1CCN(CCCNc2cc(=O)n(C)c(=O)n2C)CC1 | inactive | inactive | inactive | inactive | – | – | – | –
COc1ccc(-c2ccc3cc(C(=O)O)ccc3c2)cc1C12CC3CC(CC(C3)C1)C2 | inactive | inactive | inactive | inactive | – | – | – | –
O=C1CCCN1C1CCCCC1 | inactive | inactive | inactive | inactive | – | – | – | –
